Screening results from PubChem.
Env fusion inh = HIV envelope-mediated fusion inhibition; actives 1.1% (n = 360,000); inhibition, % at 12.3 µM; HeLa-JRFL Env/CEM21 cell fusion, luciferase;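 active = mean replicate inhibition score of at least 50 and every replicate individually at or above 50; inconclusive = only one of the two criteria met; inactive = mean below 50 and not all replicates reaching 50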;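 note: 0% = plate neutral controls and 100% = maraviroc near 300 nM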
GAA850 FXN act = increases GAA850 frataxin promoter reporter activity; HEK293 lucGAA850 FXN promoter luciferase reporter, 24 h; percent of 10 µM SAHA response; activation, % at 6 µM; actives 0.56% (n = 360,000);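 active = activation above the average of all compounds screened plus 3 SD, cutoff fixed separately per campaign, cut at about 7.5% in these data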;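 note: 0% = DMSO wells and 100% = 10 µM SAHA wells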
PAX8 reporter = lowers PAX8-driven luciferase in RMG-I cells. RMG-I TPO-luciferase reporter, SteadyGlo, 24 h. inhibition, % at 12.6 µM. actives 1.2% (n = 360,000). AID 652154;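 active = mean replicate inhibition at least 60% with every replicate also reaching 60%; inconclusive = only one of the two criteria is met; inactive = mean below 60% and not all replicates reaching 60%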;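 note: luciferase light reporting Pax8 driven TPO promoter activity; plate controls were median of neutral control wells for no effect and mitoxantrone controls for full effect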
CFTR F508del cor = CFTR F508del correction in bronchial cells | CFBE cells, YFP halide quenching; stimulated with forskolin plus potentiator P3; % fluorescence drop versus neutral controls | activity (quench increase), % at 7.58 µM | actives 0.36% (n = 350,000) | AID 720511;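 active = mean added fluorescence quench of at least 8% versus neutral control, with both replicates also reaching 8%; inconclusive = only one of the mean or replicate conditions met; inactive = mean below 8% and not both replicates reaching 8%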;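 note: cells transiently co-express mutant CFTR-F508del with the halide-sensitive YFP; corrector assay measuring rescue of mutant channel to the surface after 24 h compound exposure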
EWS-Fli inh = inhibitors of EWS/Fli oncoprotein transcriptional activity; A673 NR0B1-luciferase reporter, viability-normalised; inhibition, % at 12.6 µM; actives 0.67% (n = 350,000);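 active = mean inhibition of at least 50% after viability correction, with every replicate also passing that limit; inconclusive = mean reaches 50% but only one of two replicates passes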;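 note: firefly luciferase signal divided by Alamar Blue viability fluorescence both relative to DMSO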
DNA binder FP = binds DNA displacing acridine orange; shares compounds with EWS-Fli inh; salmon sperm DNA acridine orange fluorescence polarization; AC35, µM (doses to about 68 µM), for the others: at the top dose activity change, negative = DNA binding; actives 2% (n = 640); AID 720586;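 active = fitted curve reaches a 35% signal fall AC35 below twice the sample's top valid tested dose, actives reach about 48 µM in these data; inactive = the rest, including activity in the rising direction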;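 note: lower polarization ratio signals compound binding to DNA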
Starred values were filed as active, the others as inactive; ? = inconclusive; / = no result given; ! = not confirmed by another sample; [ ] = another dose, or the depositor's remark. Sampled rows, rich in hits. Any-hit rate of the full collection: about 2.5%.

SMILES | Env fusion inh | GAA850 FXN act | PAX8 reporter | CFTR F508del cor | EWS-Fli inh | DNA binder FP
CN(C[C@H]1[C@H](c2ccccc2)[C@@H](CO)N1CC1CC1)C(=O)c1ccc(F)cc1 | / | / | 10 | -1 | 1 | /
O=c1cc(-c2ccccc2)oc2ccc3ccccc3c12 | -20 | -8 | 91* | 1 | 81* | 13%
CC1(C)N=C(N)N=C(N)N1c1ccc(CCCCc2ccccc2)cc1 | 20 | -8 | 68* | 1 | 57* | -4%
CC1S/C(=N/N=C2CCCCC2)NC1=O (centres undefined) | -3 | 2 | -4 | / | -8 | /
Oc1ccc(C[C@@H](CN2CCC[C@@H]2CN2C(=S)NC[C@@H]2Cc2ccccc2)N2C[C@H](Cc3ccccc3)N(CCc3ccccc3)C2=S)cc1 | 21 | / | 20 | 0 | 16 | /
COc1cccc(S(=O)(=O)N(C)C[C@H]2Oc3cc(C4=CCCC4)ccc3S(=O)(=O)N([C@@H](C)CO)C[C@@H]2C)c1 | -9[16.7 µM] | / | 41 | 5 | 22 | /
C(=C\c1ccc(C2[C@H]3CNC[C@@H]2N3Cc2ccccn2)cc1)/c1ccccc1 (some centres undefined) | / | / | 8 | 0 | 59*! | -10%
Cc1nn(-c2ccc(F)cc2)c2nc(N)c(C#N)c(-c3ccc(O)c(O)c3)c12 | 13 | 6 | 52 | 4 | 57* | 3%
Cc1cccc(/C=N/Nc2ccc3ccccc3n2)c1 | -14 | -10 | 54 | -2 | 74* | -1%
COc1cc2oc3cc(C#Cc4ccc(N)cc4)ccc3c(=O)c2cc1OC | ? | -2 | 29 | 3 | 55* | 1%
